# KB-V1 cytotox: KB-V1 MDR subline cytotoxicity; 400,000 compounds, 3.4% hits; AID 1347076; KB-V1 MDR cells viability, CellTiter-Glo, 72 h; Potency, µM (doses to about 46.1 µM), usual class: cytotoxic; further: nearly all actives have a fitted effect of over 60% in size
#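 Cytotoxicity toward P-gp-expressing KB-V1 cells was determined as loss of CellTiter-Glo luminescence after 72 h at 37 degrees C. Compounds were tested in quantitative HTS format across a concentration range, with curves fitted to normalized data.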
# ELG1 repair inh: blocks ELG1-dependent DNA repair in HEK293T cells; HEK293T ELG1-luciferase reporter, luminescence, 16 h; DNA damage induced by 5-fluorouridine; Potency, µM (doses to about 46.1 µM), usual class: inhibitors; 330,000 compounds, 2.3% hits; AID 504467; further: nearly all actives have a fitted effect of over 55% in size
#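 HEK293T cells expressing luciferase-tagged ELG1 (2,000/well) received 5-Fluorouridine plus compound or DMSO for 16 hr at 37 °C. Luciferase was read by ONE-Glo luminescence after 30 min at room temperature.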
# MCF10A rerep: induces DNA re-replication in MCF 10a normal breast cells; MCF 10A DNA re-replication, Hoechst nuclear intensity, 48 h; Potency, µM (series often up to 46.1 µM), hits mostly activators; 350,000 compounds, 2.9% hits; AID 624296; further: nearly all actives have a fitted effect of over 50% in size
# KB-3-1 tox: kills parental KB-3-1 adenocarcinoma cells. KB-3-1 viability, CellTiter-Glo ATP luminescence, 72 h. 400,000 compounds, 1.4% hits. Potency, µM (doses to about 46.1 µM), usual class: cytotoxic; further: nearly all actives have a fitted effect of over 60% in size
#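 Cells are dispensed, compounds pinned in, plates held at 37 °C for 72 h, then CellTiter-Glo is added and luminescence read after 10 minutes. Cell line: parental KB-3-1 in phenol-red-free DMEM, 10% FBS.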
# SW480 rerep: DNA re-replication induction in SW480 cells | 340,000 compounds, 1.8% hits | SW480 DNA re-replication, Hoechst DNA content imaging, 48 h | AID 624297 | Potency, µM (top dose mostly 46.1 µM), most hits filed as activators; further: nearly all actives have a fitted effect of over 55% in size
#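 Readout is total intensity of Hoechst-stained nuclei, excited at 405 nm and collected at 500-530 nm. Compound treatment lasted 48 hr at 37 C in 5% CO2 before staining.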
# Hits are given with their value; i = inactive; ? = inconclusive; nt = not tested or not shown; [ ] = another dose, or the depositor's remark. Only some compounds are listed: those with a hit (about 8.2% of all), similar ones and a draw of the others. The call rests on the fitted dose curve; in most records, active means well fitted curve in the direction sought with a large enough effect; inconclusive means small, poorly fitted or top-dose-only effect, or another doubt; inactive means no such curve, though single readings can be large; an effect the other way counts as inactive or inconclusive.
SMILES,KB-V1 cytotox,ELG1 repair inh,MCF10A rerep,KB-3-1 tox,SW480 rerep
O=C(Nc1nccs1)C1CCCN(S(=O)(=O)c2cccc3cccnc23)C1 (stereo not drawn),i,23µM,i,i,i
O=C(COC(=O)CCC(=O)c1cccs1)NCCc1ccccc1,i,i,i,i,i
CCOc1ccccc1OCCNC1CCCC1,i,i,?,i,23µM
Cc1ccc(C)c(NC(=O)CSc2nnc(-c3ccccc3)o2)c1,i,i,i,i,i
COc1ccc2[nH]c(C(=O)N/N=C/c3ccc(O)cc3O)cc2c1,i,?,?,i,i
O=c1oc2ccccc2c(Nc2ccc3ccccc3c2)c1[N+](=O)[O-],i,i,?,?,i
Cc1nc2cc(-c3cccc(F)c3)nn2c(N2CCN(C(=O)c3ccco3)CC2)c1C,?,16µM,i,i,i
COc1ccc(/C=N/NC(=O)c2cccnc2)cc1CSc1nc2ccccc2s1,11.6µM,7.31µM,?,?,20.6µM
CCOC(=O)c1c(C)[nH]c(C(=O)COC(=O)c2oc3ccccc3c2C)c1C,i,i,i,?,i
COc1ccc(Nc2cc(C)c3ccccc3n2)cc1,i,?,i,i,i
C/C(=N\NC(=O)c1nnn(-c2nonc2N)c1CSc1ccc(Cl)cc1)c1ccco1,i,?,i,i,i
Cc1ccc2[nH]c(O)c(N=Nc3nc4ccccc4s3)c2c1,13µM,?,i,?,i
COc1ccc(-c2ccc(OC)c(OC)c2OC)c(OC)c1OC,23µM,nt,i,i,i
CCc1ccccc1NNC(=O)c1cc(C)on1,i,i,?,i,i
COc1cc(C(=O)N=c2sc3ccccc3n2C)cc(OC)c1OC,4.6µM,?,i,i,i
CCOC(=O)N1CCN(Cc2ccc(O)c3ncccc23)CC1,i,i,20.6µM,?,5.8µM
CN(C)S(=O)(=O)c1cccc(N=c2scc(-c3ccc4c(c3)NC(=O)CO4)n2CC2CCCO2)c1 (stereo not drawn),16µM,23µM,i,?,i
COc1ccc(Cl)cc1NC(=O)CN1Cc2ccccc2C1=O,5.2µM,nt,nt,?,nt
COc1cccc(-c2ccc3ncnc(NCc4ccc5c(c4)OCO5)c3c2)c1,i,8.2µM,16µM,i,i[9.22 µM]
Cc1cccc(-n2ncc3c(N4CCCC(C)C4)ncnc32)c1 (stereo not drawn),i,nt,nt,i,nt
CN1CCN(c2ccc([N+](=O)[O-])cc2C(=O)c2ccc(Cl)cc2)CC1,4.6µM,i,12µM,2.3µM,8.2µM
COc1ccc(N=C2NN=C(c3c(C)[nH]c4ccccc34)CS2)cc1,i,?,18µM,?,?
CC(/C=C/c1ccc(O)cc1)=N/O,i,23µM,i,i,?
Cc1ccc(N(NC(=O)C(O)(c2ccccc2)c2ccccc2)C(=O)CCl)cc1,?,20.6µM,23.1µM,?,18.4µM
O=C(N/N=C/c1cccs1)C1COc2ccccc2O1 (stereo not drawn),?,i,i,i,i
SMILES,KB-V1 cytotox,ELG1 repair inh,MCF10A rerep,KB-3-1 tox,SW480 rerep
CN(C)S(=O)(=O)c1cccc(NC(=O)CSc2nnnn2-c2ccccc2)c1,10µM,?,i,i,i
COc1ccc(Nc2c3c(nc4ccccc24)CCC3)cc1,21µM,i,i,?,i
COc1ccc(CN2CCN(Cc3ccc(C)cc3)CC2)c(OC)c1,i,i,?,i,i
Cc1cccc(N2CCN(C(=O)CCCn3c(=O)[nH]c4ccsc4c3=O)CC2)c1C,i,nt,nt,i,nt
Cc1ccc(-n2nnnc2Sc2ccc(S(=O)(=O)NCCN(C)C)cc2[N+](=O)[O-])cc1,?,?,?,i,8.2µM
CCOC(=O)CCN(C(=O)Nc1ccccc1)C1CCCCC1,i,nt,i,?,i
COc1ccc(OC)c(-c2csc(NC(=O)Cc3ccccc3F)n2)c1,?,?,21µM,i,?
CC(C)C(OC(=O)C1=Cc2ccccc2OC1)C(=O)NCC1CCCO1 (stereo not drawn),i,nt,16µM,i,i
